# Article PMC11006913
# Residue numbers refer to the chain shown, from its start.
# Molecular target: T1, NKX2-4 (Homo sapiens, UniProt Q9H2Z4 175-261)
# T1 sequence: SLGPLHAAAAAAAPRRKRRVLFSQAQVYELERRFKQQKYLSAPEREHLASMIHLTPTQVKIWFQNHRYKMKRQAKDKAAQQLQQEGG
# Experiment: PBM; 200 nM protein, PBS
# Conditions: dsDNA, one strand shown
row,Sequence,binding signal
1,AACGCTGG,"9.67 upbm affinity estimate (log intensity, higher = more binding, comparable within an allelic series)"
2,CCCTGCAG,"9.89 upbm affinity estimate (log intensity, higher = more binding, comparable within an allelic series)"
3,CTCTTGAA,"12.3 upbm affinity estimate (log intensity, higher = more binding, comparable within an allelic series)"
4,GCCCTTAA,"12 upbm affinity estimate (log intensity, higher = more binding, comparable within an allelic series)"
5,ACCTGCAG,"9.68 upbm affinity estimate (log intensity, higher = more binding, comparable within an allelic series)"
6,CGGTCGTA,"9.66 upbm affinity estimate (log intensity, higher = more binding, comparable within an allelic series)"
7,CGTTTGGC,"9.47 upbm affinity estimate (log intensity, higher = more binding, comparable within an allelic series)"
8,CTACTCAA,"12 upbm affinity estimate (log intensity, higher = more binding, comparable within an allelic series)"
9,CCGCCATA,"9.85 upbm affinity estimate (log intensity, higher = more binding, comparable within an allelic series)"
10,ATGTCCGG,"9.4 upbm affinity estimate (log intensity, higher = more binding, comparable within an allelic series)"
11,AGTGGTTC,"11.8 upbm affinity estimate (log intensity, higher = more binding, comparable within an allelic series)"
12,AACGCCAG,"9.78 upbm affinity estimate (log intensity, higher = more binding, comparable within an allelic series)"
13,CCGCTACC,"9.66 upbm affinity estimate (log intensity, higher = more binding, comparable within an allelic series)"
14,CACTCGAG,"12.4 upbm affinity estimate (log intensity, higher = more binding, comparable within an allelic series)"
15,ACGTACTC,"11.7 upbm affinity estimate (log intensity, higher = more binding, comparable within an allelic series)"
16,AGTACTCA,"12.4 upbm affinity estimate (log intensity, higher = more binding, comparable within an allelic series)"
17,CCCGGCCC,"9.81 upbm affinity estimate (log intensity, higher = more binding, comparable within an allelic series)"
18,AGTGCTTA,"11.9 upbm affinity estimate (log intensity, higher = more binding, comparable within an allelic series)"
19,AAAGCACT,"11.6 upbm affinity estimate (log intensity, higher = more binding, comparable within an allelic series)"
20,GGTCGCCA,"9.7 upbm affinity estimate (log intensity, higher = more binding, comparable within an allelic series)"

row,Sequence,binding signal
1,ATTCTTGA,"11.2 upbm affinity estimate (log intensity, higher = more binding, comparable within an allelic series)"
2,AGCTCGCG,"9.62 upbm affinity estimate (log intensity, higher = more binding, comparable within an allelic series)"
3,CTTGAGGA,"11.8 upbm affinity estimate (log intensity, higher = more binding, comparable within an allelic series)"
4,GTCCCACA,"9.67 upbm affinity estimate (log intensity, higher = more binding, comparable within an allelic series)"
5,ATCGGAGC,"9.9 upbm affinity estimate (log intensity, higher = more binding, comparable within an allelic series)"
6,CGATCGCA,"9.93 upbm affinity estimate (log intensity, higher = more binding, comparable within an allelic series)"
7,CAGTGCGC,"9.86 upbm affinity estimate (log intensity, higher = more binding, comparable within an allelic series)"
8,CTTCTCAA,"11.5 upbm affinity estimate (log intensity, higher = more binding, comparable within an allelic series)"
9,GCACTCGA,"12.5 upbm affinity estimate (log intensity, higher = more binding, comparable within an allelic series)"
10,AGGCGGGC,"9.16 upbm affinity estimate (log intensity, higher = more binding, comparable within an allelic series)"
11,GCGAGCCA,"9.69 upbm affinity estimate (log intensity, higher = more binding, comparable within an allelic series)"
12,CGCCCTGA,"9.83 upbm affinity estimate (log intensity, higher = more binding, comparable within an allelic series)"
13,CCCGCAGG,"9.01 upbm affinity estimate (log intensity, higher = more binding, comparable within an allelic series)"
14,CCAGAGAC,"9.71 upbm affinity estimate (log intensity, higher = more binding, comparable within an allelic series)"
15,ACGCAGTG,"9.6 upbm affinity estimate (log intensity, higher = more binding, comparable within an allelic series)"
16,CCGGTCGC,"9.5 upbm affinity estimate (log intensity, higher = more binding, comparable within an allelic series)"
17,CATCGCGA,"9.73 upbm affinity estimate (log intensity, higher = more binding, comparable within an allelic series)"
18,GTCAAGGA,"11.6 upbm affinity estimate (log intensity, higher = more binding, comparable within an allelic series)"
19,GATCGGCC,"9.87 upbm affinity estimate (log intensity, higher = more binding, comparable within an allelic series)"

# Molecular target: T2, NKX2-4 (Homo sapiens, UniProt Q9H2Z4 175-261, R246Q)
# T2 sequence: T1 sequence with R72Q
# Experiment: PBM; 200 nM protein, PBS
# Conditions: dsDNA, one strand shown
row,Sequence,binding signal
1,AACGCTGG,"9.82 upbm affinity estimate (log intensity, higher = more binding, comparable within an allelic series)"
2,CCCTGCAG,"9.93 upbm affinity estimate (log intensity, higher = more binding, comparable within an allelic series)"
3,CTCTTGAA,"13 upbm affinity estimate (log intensity, higher = more binding, comparable within an allelic series)"
4,GCCCTTAA,"12.2 upbm affinity estimate (log intensity, higher = more binding, comparable within an allelic series)"
5,ACCTGCAG,"9.76 upbm affinity estimate (log intensity, higher = more binding, comparable within an allelic series)"
6,CGGTCGTA,"9.81 upbm affinity estimate (log intensity, higher = more binding, comparable within an allelic series)"
7,CGTTTGGC,"9.6 upbm affinity estimate (log intensity, higher = more binding, comparable within an allelic series)"
8,CTACTCAA,"12.4 upbm affinity estimate (log intensity, higher = more binding, comparable within an allelic series)"
9,CCGCCATA,"9.84 upbm affinity estimate (log intensity, higher = more binding, comparable within an allelic series)"
10,ATGTCCGG,"9.49 upbm affinity estimate (log intensity, higher = more binding, comparable within an allelic series)"
11,AGTGGTTC,"12.1 upbm affinity estimate (log intensity, higher = more binding, comparable within an allelic series)"
12,AACGCCAG,"9.89 upbm affinity estimate (log intensity, higher = more binding, comparable within an allelic series)"
13,CCGCTACC,"9.79 upbm affinity estimate (log intensity, higher = more binding, comparable within an allelic series)"
14,CACTCGAG,"13 upbm affinity estimate (log intensity, higher = more binding, comparable within an allelic series)"
15,ACGTACTC,"11.9 upbm affinity estimate (log intensity, higher = more binding, comparable within an allelic series)"
16,AGTACTCA,"12.9 upbm affinity estimate (log intensity, higher = more binding, comparable within an allelic series)"
17,CCCGGCCC,"9.84 upbm affinity estimate (log intensity, higher = more binding, comparable within an allelic series)"
18,AGTGCTTA,"12.2 upbm affinity estimate (log intensity, higher = more binding, comparable within an allelic series)"
19,AAAGCACT,"11.9 upbm affinity estimate (log intensity, higher = more binding, comparable within an allelic series)"
20,GGTCGCCA,"9.8 upbm affinity estimate (log intensity, higher = more binding, comparable within an allelic series)"

row,Sequence,binding signal
1,ATTCTTGA,"11.7 upbm affinity estimate (log intensity, higher = more binding, comparable within an allelic series)"
2,AGCTCGCG,"9.63 upbm affinity estimate (log intensity, higher = more binding, comparable within an allelic series)"
3,CTTGAGGA,"12.2 upbm affinity estimate (log intensity, higher = more binding, comparable within an allelic series)"
4,GTCCCACA,"9.68 upbm affinity estimate (log intensity, higher = more binding, comparable within an allelic series)"
5,ATCGGAGC,"10 upbm affinity estimate (log intensity, higher = more binding, comparable within an allelic series)"
6,CGATCGCA,"9.97 upbm affinity estimate (log intensity, higher = more binding, comparable within an allelic series)"
7,CAGTGCGC,"9.79 upbm affinity estimate (log intensity, higher = more binding, comparable within an allelic series)"
8,CTTCTCAA,"11.9 upbm affinity estimate (log intensity, higher = more binding, comparable within an allelic series)"
9,GCACTCGA,"13.1 upbm affinity estimate (log intensity, higher = more binding, comparable within an allelic series)"
10,AGGCGGGC,"9.08 upbm affinity estimate (log intensity, higher = more binding, comparable within an allelic series)"
11,GCGAGCCA,"9.76 upbm affinity estimate (log intensity, higher = more binding, comparable within an allelic series)"
12,CGCCCTGA,"9.87 upbm affinity estimate (log intensity, higher = more binding, comparable within an allelic series)"
13,CCCGCAGG,"8.96 upbm affinity estimate (log intensity, higher = more binding, comparable within an allelic series)"
14,CCAGAGAC,"9.63 upbm affinity estimate (log intensity, higher = more binding, comparable within an allelic series)"
15,ACGCAGTG,"9.5 upbm affinity estimate (log intensity, higher = more binding, comparable within an allelic series)"
16,CCGGTCGC,"9.51 upbm affinity estimate (log intensity, higher = more binding, comparable within an allelic series)"
17,CATCGCGA,"9.58 upbm affinity estimate (log intensity, higher = more binding, comparable within an allelic series)"
18,GTCAAGGA,"11.6 upbm affinity estimate (log intensity, higher = more binding, comparable within an allelic series)"
19,GATCGGCC,"9.9 upbm affinity estimate (log intensity, higher = more binding, comparable within an allelic series)"
